Source: PubChem BioAssay (NCI)
Values joined by “and” are separate entries in the source; they are usually repeats but may differ in a detail not shown here. Equal values may be shown once. Compounds without any hit were thinned out: in the full panel of roughly 83,000, 20% have a hit.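 Cell lines were cultured in 96-well plates, exposed to a single compound concentration, and assessed for percent growth 48 hours later.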 Some compounds were tested as several samples or in several runs, with calls that do not always agree. Active and inactive are the calls of the source. The calls were made as follows: active = growth percent below 10; inactive = the rest.

Assays:
Assay in all cases: NCI-60 one-dose screen, 48 h (100 = growth as untreated, 0 = no growth, -100 = all killed)
[1] = system: NCI-H226 lung; settings: 10 µM
[2] = system: NCI-H322M lung; settings: 10 µM
[3] = system: HOP-62 NSCLC; settings: 10 µM
[4] = system: NCI-H460 lung; settings: 10 µM
[5] = system: A549/ATCC NSCLC; settings: 10 µM
[6] = system: 786-0 renal; settings: 10 µM
[7] = system: DU-145 prostate; settings: 10 µM
[8] = system: SF-268 CNS; settings: 10 µM
[9] = system: SF-295 CNS; settings: 10 µM
[10] = system: SF-539 CNS; settings: 10 µM
[11] = system: HCT-15 colon; settings: 10 µM
[12] = system: SNB-75 CNS; settings: 10 µM
[13] = system: SNB-19 CNS; settings: 10 µM
[14] = system: U251 CNS; settings: 10 µM
[15] = system: PC-3 prostate; settings: 10 µM
[16] = system: EKVX NSCLC; settings: 10 µM
[17] = system: UO-31 renal; settings: 10 µM
[18] = system: ACHN renal; settings: 10 µM
[19] = system: HL-60(TB) leukemia; settings: 10 µM unless noted
[20] = system: CCRF-CEM leukemia; settings: 10 µM

Row | SMILES | growth [1] | growth [2] | growth [3] | growth [4] | growth [5] | growth [6] | growth [7] | growth [8] | growth [9] | growth [10] | growth [11] | growth [12] | growth [13] | growth [14] | growth [15] | growth [16] | growth [17] | growth [18] | growth [19] | growth [20]
1 | C/C=C/CC(C)C(O)[C@H](NC(=O)[C@@H]1CCCN1C(=O)C(C)(C)NC(=O)CCCCCCCCC)C(=O)NC(C)(C)C(=O)N[C@@H](CCC(N)=O)C(=O)N[C@H](CCC(N)=O)C(=O)NC(C)(C)C(=O)NC(C)(C)C(=O)N[C@@H](CCC(N)=O)C(=O)N[C@H](CC(C)C)C(=O)N[C@H](CO)CC(C)C (some centres undefined) | 24.6% (inactive) and -36.3% (active) | 39.9% (inactive) and -7.7% (active) | 20.7% (inactive) and -41.7% (active) | 17.1% (inactive) and -70% (active) | 49.3% (inactive) and 26.3% (inactive) | 14.2% (inactive) and -83.8% (active) | -71% (active) and -43.1% (active) | -14.2% (active) and -46.2% (active) | -20.9% (active) and -75.3% (active) | -33.1% (active) and -100% (active) | 4.12% (active) and 4.44% (active) | -15.2% (active) and -83.2% (active) | 14.5% (inactive) and -95.4% (active) | 0.668% (active) and -89.7% (active) | 15.8% (inactive) and -29.7% (active) | 22.6% (inactive) and -41.8% (active) | 39.7% (inactive) and -38.5% (active) | 43.7% (inactive) and -32% (active) | -52.1% (active) and -47.2% (active) | -12.7% (active) and -38.8% (active)
2 | COc1cc(C)c(-c2ccc(OC)c(=O)cc2C)c(OC)c1OC | 41.8% (inactive) and 98.4% (inactive) | 46.5% (inactive) and 104% (inactive) | 31.5% (inactive) and 98.7% (inactive) | 4.53% (active) and 103% (inactive) | 17.6% (inactive) and 98.4% (inactive) | 37.8% (inactive) and 101% (inactive) | 13.3% (inactive) and 104% (inactive) | 37.5% (inactive) and 103% (inactive) | 6.39% (active) and 100% (inactive) | -7.85% (active) and 94.9% (inactive) | 12% (inactive) and 101% (inactive) | 28.3% (inactive) and 93.6% (inactive) | 20.1% (inactive) and 96.6% (inactive) | 11.9% (inactive) and 104% (inactive) | 19% (inactive) and 95.8% (inactive) | 36.6% (inactive) and 97.1% (inactive) | 47.5% (inactive) and 88.6% (inactive) | 31.9% (inactive) and 105% (inactive) |  | 10.1% (inactive) and 96.8% (inactive)
3 | CC(C)=CCc1c2c(c(O)c3c1O[C@]14C(=C[C@@H]5C[C@H]1C(C)(C)O[C@@]4(C/C=C(/C)C(=O)O)C5=O)C3=O)C=CC(C)(C)O2 | -2.64% (active) | -84.9% (active) | -71.1% (active) | -67.4% (active) | -43.9% (active) | -82.7% (active) | -100% (active) | -75.1% (active) | -64.5% (active) | -38.9% (active) | -72.5% (active) | -62.3% (active) | -50.9% (active) | -87.7% (active) | -37.8% (active) | -62.3% (active) | -76% (active) | -82.6% (active) | -33.7% (active) | -1.96% (active)
4 | CC(C)(O)/C=C/C(=O)[C@](C)(O)[C@H]1[C@H](O)C[C@@]2(C)[C@H]3CC=C4[C@@H](C[C@H](O)C(=O)C4(C)C)[C@]3(C)C(=O)C[C@]12C | 12.7% (inactive) | 32.3% (inactive) | 5.78% (active) | 15.6% (inactive) | 10.1% (inactive) | 1.91% (active) | 14% (inactive) | -3.28% (active) | 7.51% (active) | -31.5% (active) | 7.53% (active) | -39.4% (active) | 8.14% (active) | 0.229% (active) | 11.4% (inactive) | 18.4% (inactive) | -52.7% (active) | -1.68% (active) | -3.29% (active) | 3.53% (active)
